For this test, the system named is Plasmodium falciparum NF54 stage V gametocytes. The test is described as follows: viability index relative to DMSO control (fraction); higher = less gametocyte killing. Particulars: 2.5 µM, incubation time: 72 h. The method in brief: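 Compound at 2.5 µM was incubated for 72 hr at 37°C under low oxygen with P. falciparum NF54 stage V gametocytes (0.75% gametocytemia, 1.25% hematocrit, 10 µl, serum-free screening medium) in 1,536-well plates. Staining used 3 µl of 2.5 µM MitoTracker Red CMXRos plus 0.13% saponin for one to two hours, and red particles of 20–70 µm2 were counted in one imaged field per well. Each viability index is that count relative to the plate mean of solvent-only wells.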

[1] abbreviates: library set: Broad Institute DOS.
Where [2] appears, read: library set: Broad Institute Blood Stage.

Structures are written as SMILES. ± gives the uncertainty stated by the source. Over roughly 9,900 compounds, “viability index relative to DMSO control” has its median near 1; the lowest 2% begin near 0.85. Only a selection was taken, and the lowest values are over-represented in it overall.

Here are results for 45 molecules from the supplement of paper PMC4723716.

As for `O=C(c1cnccn1)N1CC(=O)N2[C@H](C1)[C@@H](c1ccc(-c3cccc(F)c3)cc1)[C@@H]2CO`, the viability index under setting [1] turned out to be 1.02 ± 0.012.

Under setting [1], `CS(=O)(=O)N1CC(=O)N2[C@@H](CO)[C@H](c3ccc(Br)cc3)[C@@H]2C1` had a viability index of 1.05 ± 0.057.

Take `O=C(C[C@@H]1CC[C@H]2[C@@H](COC[C@@H](O)CN2C(=O)c2ccccc2F)O1)NCc1ccc(Cl)c(Cl)c1`: under setting [1], the viability index is 1.09 ± 0.036.

Take `O=C(O)[C@H]1[C@H](CO)[C@H]2Cn3c(ccc(C4=CCCCC4)c3=O)[C@H]2N1Cc1ccc2c(c1)OCO2`: the viability index under setting [1] worked out at 1.01 ± 0.026.

In turn, `CCc1cnc(N2[C@H](C#N)[C@H](c3ccc(C#Cc4ccccc4F)cc3)[C@H]2CO)s1` returned a viability index under setting [1] of 0.8872 ± 0.0045.

`COCC(=O)N1CC(=O)N2[C@H](CO)[C@@H](c3ccc(-c4ccccc4F)cc3)[C@@H]2C1`: the viability index under setting [1] came to 1.07 ± 0.083.

As for `COCC(=O)N1[C@H](CO)[C@@H](c2ccccc2)C12CN(Cc1cc(F)ccc1F)C2`, the viability index under setting [1] was determined as 1.07 ± 0.023.

Under setting [1], `C[C@@H]1CN([C@H](C)CO)C(=O)c2ccccc2-c2ccccc2CO[C@@H]1CN(C)Cc1cccc2c1OCCCO2` returned a viability index of 0.941 ± 0.019.

As to `C[C@@H]1CN([C@@H](C)CO)C(=O)c2ccccc2-c2ccccc2CO[C@H]1CN(C)Cc1ccccc1C(F)(F)F`, the viability index under setting [1] came out at 0.883 ± 0.044.

Turning to `O=C(NCC[C@H]1CC[C@@H](NC(=O)c2ccncc2)[C@H](CO)O1)Nc1ccc(Cl)cc1`, the viability index under setting [1] came out at 1.17 ± 0.023.

Under setting [1], `C[C@H]1CN([C@@H](C)CO)C(=O)c2ccccc2-c2ccccc2CO[C@H]1CN(C)Cc1ccccc1C(F)(F)F` came in with a viability index of 0.726 ± 0.14.

Regarding `C[C@H]1CN([C@@H](C)CO)C(=O)c2ccccc2-c2ccccc2CO[C@@H]1CN(C)Cc1ccccc1C(F)(F)F`, the viability index under setting [1] is 0.843 ± 0.028.

`C[C@H]1CN([C@@H](C)CO)C(=O)CCCn2nncc2CO[C@H]1CN(C)C(=O)c1ccc2ccn(C)c2c1` showed a viability index under setting [1] of 1.015 ± 0.0067.

Regarding `O=C(C1CCC1)N1CC(=O)N2[C@H](C1)[C@H](c1ccc(Br)cc1)[C@@H]2CO`, the viability index under setting [1] came to 1.02 ± 0.0049.

`O=C(c1ccccc1)N1CC(=O)N2[C@H](C1)[C@@H](c1ccc(-c3ccccc3)cc1)[C@@H]2CO`: the viability index under setting [1] stood at 0.829 ± 0.051.

Turning to `CC(C)(C)[S@@](=O)N1Cc2cc(C(=O)NC3CCC3)nc(-c3cccc(Br)c3)c2[C@H]1CCO`, the viability index under setting [1] stood at 0.994 ± 0.058.

`C[C@@H]1CN([C@@H](C)CO)C(=O)c2cc(NC(=O)CCC(F)(F)F)ccc2O[C@@H](C)CCCCO[C@@H]1CN(C)C(=O)Nc1cccc2ccccc12` had a viability index under setting [1] of 0.734 ± 0.082.

`O=C(Cc1cccnc1)N1CC(=O)N2[C@H](C1)[C@@H](c1ccc(/C=C/c3ccccc3)cc1)[C@@H]2CO` yielded a viability index under setting [1] of 1 ± 0.029.

The molecule `O=C(c1ccccc1)N1CC(=O)N2[C@H](CO)[C@H](c3ccc(-c4ccccc4)cc3)[C@@H]2C1` displayed a viability index under setting [1] of 1.02 ± 0.066.

In turn, `O=C(c1cccnc1)N1CC(=O)N2[C@H](CO)[C@H](c3ccc(-c4ccccc4F)cc3)[C@H]2C1` returned a viability index under setting [1] of 1.04 ± 0.041.

Molecule `CCCC#Cc1ccc2c(c1)[C@@H]1[C@@H](CCN1S(=O)(=O)c1cccc(F)c1)[C@@H](CO)N2C` registered a viability index under setting [1] of 1.12 ± 0.051.

`COc1ccc(S(=O)(=O)N(C)C[C@@H]2Oc3c(NC(=O)c4nc5ccccc5s4)cccc3C(=O)N([C@H](C)CO)C[C@@H]2C)cc1` came in with a viability index under setting [1] of 0.951 ± 0.047.

Take `C[C@@H]1CN([C@@H](C)CO)C(=O)c2cc(NC(=O)C3CCCCC3)ccc2O[C@@H](C)CCCCO[C@H]1CN(C)C(=O)CCC(F)(F)F`: the viability index under setting [1] is 1.07 ± 0.071.

`O=C(NCc1ccccc1)[C@H]1[C@H](CO)[C@H]2Cn3c(cccc3=O)[C@@H]1N2C(=O)Cc1ccccn1` registered a viability index under setting [1] of 1.01 ± 0.015.

Under setting [1], `C[C@H](CO)N1C[C@H](C)[C@H](CN(C)C(=O)Nc2ccc3c(c2)OCO3)Oc2c(NC(=O)c3nc4ccccc4s3)cccc2C1=O` yielded a viability index of 0.987 ± 0.021.

`C[C@@H]1CCCCO[C@@H](CN(C)C(=O)Nc2cccc3ccccc23)[C@H](C)CN([C@@H](C)CO)C(=O)c2cc(NC(=O)CCC(F)(F)F)ccc2O1` yielded a viability index under setting [1] of 1 ± 0.061.

In turn, `C[C@@H]1CN([C@H](C)CO)C(=O)c2cc(NC(=O)C3CCCCC3)ccc2O[C@@H](C)CCCCO[C@H]1CN(C)C(=O)CCC(F)(F)F` gave a viability index under setting [1] of 1.05 ± 0.096.

Molecule `C[C@@H]1CN([C@H](C)CO)C(=O)Cc2cc(NC(=O)CCN3CCOCC3)ccc2O[C@@H]1CN(C)Cc1ccc(C(=O)O)cc1` had a viability index under setting [1] of 1 ± 0.17.

In the case of `C[C@H]1CN([C@@H](C)CO)C(=O)c2ccccc2-c2ccccc2CO[C@H]1CN(C)Cc1cccc2c1OCCCO2`, the viability index under setting [1] was 0.825 ± 0.16.

As for `C[C@H](CO)N1C[C@H](C)[C@H](CN(C)Cc2cccc3c2OCCCO3)OCc2ccccc2-c2ccccc2C1=O`, the viability index under setting [1] is 1.04 ± 0.039.

On to `Cc1noc(C)c1NC(=O)N1C[C@@H](O)COC[C@@H]2O[C@H](CC(=O)N3CCc4ccccc4C3)CC[C@H]21`, for which the viability index under setting [1] is 1.08 ± 0.11.

Molecule `O=C(c1cccc(F)c1)N1CC(=O)N2[C@H](C1)[C@@H](c1ccc(-c3cccnc3)cc1)[C@@H]2CO` gave a viability index under setting [2] of 0.817 ± 0.042.

Regarding `O=C(c1cnccn1)N1CC(=O)N2[C@@H](CO)[C@H](c3ccc(-c4cccc(F)c4)cc3)[C@@H]2C1`, the viability index under setting [1] came to 1 ± 0.049.

As to `O=C(c1ccncc1)N1CC(=O)N2[C@H](C1)[C@@H](c1ccc(-c3cccnc3)cc1)[C@@H]2CO`, the viability index under setting [2] turned out to be 0.891 ± 0.059.

The molecule `C[C@@H]1CN([C@H](C)CO)C(=O)c2ccccc2-c2ccccc2CO[C@@H]1CN(C)Cc1cccc(C(=O)O)c1` gave a viability index under setting [1] of 0.958 ± 0.11.

Under setting [1], `C[C@@H]1CN([C@@H](C)CO)C(=O)c2ccccc2-c2ccccc2CO[C@@H]1CN(C)Cc1ccccc1C(F)(F)F` had a viability index of 0.8276 ± 0.0015.

Turning to `Cc1noc(C)c1S(=O)(=O)Nc1ccc2c(c1)C(=O)N([C@@H](C)CO)C[C@H](C)[C@@H](CN(C)C(=O)Nc1cccc3ccccc13)OCCCC[C@H](C)O2`, the viability index under setting [1] amounted to 0.984 ± 0.043.

With `O=C(c1cnccn1)N1CC(=O)N2[C@@H](CO)[C@@H](c3ccc(-c4cccc(F)c4)cc3)[C@@H]2C1`, under setting [1], the viability index came to 1.02 ± 0.058.

Under setting [1], `C[C@H](CO)N1C[C@H](C)[C@@H](CN(C)Cc2cccc3c2OCCCO3)OCc2ccccc2-c2ccccc2C1=O` gave a viability index of 1.06 ± 0.093.

Consider `COc1ccc2c3c([C@H](CO)N(CC4CC4)C[C@]33CCN(CC3)C(=O)NC3CCCC3)n(C)c2c1`, for which the viability index under setting [1] was found to be 0.955 ± 0.05.

Molecule `O=C(c1cccc(F)c1)N1CC(=O)N2[C@H](CO)[C@H](c3ccc(-c4cccnc4)cc3)[C@H]2C1` returned a viability index under setting [2] of 0.771 ± 0.058.

`O=C(c1ccc(F)cc1)N1CC(=O)N2[C@H](C1)[C@@H](c1ccc(-c3cccnc3)cc1)[C@@H]2CO`: the viability index under setting [2] was found to be 0.733 ± 0.11.

Under setting [1], `O=C(Cc1cccnc1)N1CC(=O)N2[C@H](CO)[C@@H](c3ccc(C4=CCCCC4)cc3)[C@H]2C1` displayed a viability index of 0.9507 ± 0.0051.

Consider `C[C@@H]1CN([C@@H](C)CO)C(=O)c2ccccc2-c2ccccc2CO[C@@H]1CN(C)Cc1cccc(C(=O)O)c1`, for which the viability index under setting [1] stood at 0.974 ± 0.098.

In turn, `CCCN(C)C[C@H]1OCc2ccccc2-c2ccccc2C(=O)N([C@@H](C)CO)C[C@H]1C` came in with a viability index under setting [1] of 0.89 ± 0.011.
